# Compound activity deposited in PubChem by Broad Institute.
# Tg IFNy HTS = T. gondii growth inhibition with IFN-gamma, primary screen, cell-based | activity change, negative = inhibition, % (test concentration not listed) | AID 1259416, 2018 | actives 3.8% (n = 69,000) | Toxoplasma gondii growth in IFN-gamma-treated host cells; active compounds read low; in the data active means activity change below about -70%, passing the limit was not always enough;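 further: host cells are HeLa cells infected with Toxoplasma gondii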
# Numbers stand for hits; - = inactive; ! = not confirmed by another sample. This is one part of a sample in which hits are shown more often than they occur.
SMILES,Tg IFNy HTS
CC(C)(C)OC(=O)Nc1cc(-c2cn[nH]c2C2CCCN(C(=O)OC(C)(C)C)C2)ccn1 (centres undefined),-102.3
Cc1[nH]c2ccccc2c1CCNCc1ccc(/C=C/C(=O)NO)cc1,-81.6!
COCCC(=O)c1cc(-c2cn(CCOC)cn2)n2ccccc12,-
Cc1noc(C)c1CN1CC2(CCN(C(=O)N(C)C)C2)CC1=O (centres undefined),-
CC(C)Cc1ccc(C(C)C(=O)NO)cc1 (centres undefined),-
c1cncc(-c2[nH]c3ncccc3c2CN2CCSCC2)c1,-
COCC1CCCN(C(=O)c2ccc(-c3cccnc3)nc2)C1 (centres undefined),-
Cc1noc(C)c1NC(=O)N(C)C[C@H]1Oc2cc(C#CCN(C)C)ccc2S(=O)(=O)N([C@H](C)CO)C[C@@H]1C,-
O=C1c2cccc3cccc(c23)C(=O)N1Cc1ccco1,-
Cc1ccc(C(=O)O)cc1NC(=O)c1cccs1,-
CCOC(=O)N1CCC2(CC1)OC(=O)C(C)=C2C(=O)NCCCOC,-
COc1c(F)cc(C2CC(=O)Nc3c2c(C(C)C)nn3C)cc1Cl (centres undefined),-
COc1cccc(CC(=O)N2CCc3nc(-c4ccc(F)cc4)nc(C)c3CC2)c1,-
CO[C@@H]1CN(C)C(=O)c2cc(NC(=O)c3cnccn3)ccc2OC[C@H](C)NC[C@@H]1C,-
O=S(=O)(NCCc1csc(-c2cccc(F)c2)n1)c1cccc(F)c1,-
Cc1ccc(NC(=O)C(=O)NCCc2csc(-c3ccc(F)cc3)n2)cc1,-
CC1Cc2cc(C(=O)N3CCn4nc(C(=O)NCCN(C)C)cc4C3)ccc2O1 (centres undefined),-
CCn1c(=O)c(-c2nc(-c3ccc(Br)cc3)no2)c(O)c2ccc(F)cc21,-
CCN(CC)CCCn1nnc2c(=O)oc3ccccc3c21,-
CCCN1C[C@@H]2Cc3c(c(-c4ccccc4)nn3C)[C@H]2C1,-
Cc1[nH]n2c(=O)cc(C(=O)Nc3nc(C(C)C)cs3)nc2c1-c1ccccc1,-
CCCCc1oc2ccccc2c1C(=O)c1cc(I)c(OCCN(CC)CC)c(I)c1,-81.1
COc1ccc(S(=O)(=O)N(C)C[C@H]2OCCCC[C@H](C)Oc3ccc(NC(=O)Cc4ccccc4)cc3C(=O)N([C@H](C)CO)C[C@@H]2C)cc1,-84
CCOc1ccccc1C(=O)Nc1ccc(-c2nc(Cn3nc(C)c(C)c3C)c(C)o2)cc1,-
Cc1nc(-c2cccnc2)nc(N2CCCN(c3ccc(C(F)(F)F)cn3)CC2)c1Cl,-97.9
SMILES,Tg IFNy HTS
Cn1cnnc1Sc1nc2c(c(=O)n(C)c(=O)n2C)n1C,-
CC(NC(=O)Cn1ncc2c(N3CCN(c4ccccn4)CC3)ncnc21)c1ccccc1 (centres undefined),-
Cc1ccc(-c2cc3c(=O)n(Cc4nc(-c5ccccc5)oc4C)ccn3n2)cc1C,-
CCc1cccc(NC(=O)CN2C(=O)CCc3cc(S(=O)(=O)N4CCCCC4C)ccc32)c1 (centres undefined),-76.8
CC(C)CN1C[C@H]2COC[C@H](CC(=O)NCCc3ccccn3)[C@@H]2C1,-
Cc1ccc2c(c1)NC1(CCN(C(=O)CCc3ccccc3)CC1)c1cccn1-2,-
CC1CCN(c2ncnc3c2cnn3CC(=O)NCCCc2ccccc2)CC1,-
CCN(CC)c1ncnc2c1cnn2CC(=O)NCCOC,-
COc1cccc([C@@H]2CCN(C3CCN(S(C)(=O)=O)CC3)C[C@H]2O)c1,-
CC(C)CCNC(=O)Cn1ncc2c(N3CCC(C)CC3)ncnc21,-
CCCn1ncc(C(=O)NCCN2CCc3ccccc3C2)c1C,-
CO[C@@H]1CN(C)C(=O)c2cc(NC(=O)c3nc4ccccc4s3)ccc2OC[C@@H](C)NC[C@H]1C,-
O=C(NCCc1csc(-c2cccc(F)c2)n1)C(=O)Nc1ccc(F)cc1,-
Cc1ccc2c(c1C)-n1cccc1C1(CCN(C(=O)CC3CCCCC3)CC1)N2,-
COCCN1C(=O)CCc2cc(NS(=O)(=O)c3cccc(OC)c3)ccc21,-
CN1c2ccc(C3=CCCCC3)cc2[C@@H]2[C@@H](CCN2C(=O)c2ccccc2F)[C@@H]1CO,-76
Cc1cccc(CN2C[C@@H]3CN(Cc4cnn(C)c4)C[C@H]3C2=O)c1,-
Cc1cc(Nc2ccc(Br)cc2)nc(-c2ccccc2O)n1,-85
O=C(Nc1cccc2ccccc12)N1CCOCC1,-
CCNS(=O)(=O)c1ccc(-c2oc3cc(S(=O)(=O)NCC)ccc3c2Cl)cc1,-78.1
CCn1cc(CN(CCCN(C)C)Cc2ccc(C)o2)c(C)n1,-
Cc1cc(C)c(S(=O)(=O)NCc2cccnc2)cc1N(C)S(=O)(=O)c1ccccc1,-
COc1ccc(-c2coc3cc(O)cc(O)c3c2=O)cc1,-
Cc1ccnc(C(C2CC2)n2cnc3sc4c(c3c2=O)CCNC4)c1 (centres undefined),-
COc1cccc([C@H]2CN(C(=O)c3ccccc3)[C@@H]3CCN(C(=O)c4cnccn4)C[C@H]23)c1,-
COc1cccc(-c2nc(C)c(-c3ccc(SCc4cccc(Cl)c4)nn3)s2)c1,-
CCN(CC)S(=O)(=O)N1CCn2nc(C(=O)N3CCCC3)cc2C1,-
CCO[C@H]1CN(C(=O)N2CCCC2)[C@H]2CCCO[C@@H]12,-96
